In the library only some 12% were active in any assay of this set; here they are far more common.
Pf growth 48h: P. falciparum growth inhibition at 48 hours (one generation). P. falciparum luciferase growth in erythrocytes, 48 h. Potency, µM (series often up to 28.7 µM), without a hit: top-dose activity change, negative = inhibition, usual class: inhibitors. 310,000 tested, 5.9% active. AID 504832; also: % is scaled to controls: 0 for no effect and ±100 for the full control effect
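Erythrocytes infected with P. falciparum carrying an integrated firefly luciferase reporter (2% hematocrit, 0.1% parasitemia final) were exposed to compounds in RPMI 1640 with 0.5% Albumax at 37 C, 5% CO2. Growth inhibition was scored as reduced luminescence.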
Sm TGR block: inhibitors of Schistosoma mansoni thioredoxin glutathione reductase. Q962Y6. 360,000 tested, 3% active. purified TGR, DTNB reduction, TNB absorbance 405 nm. Potency, µM (series often up to 114 µM), for inactives: at the top dose activity change, negative = inhibition, most hits filed as inhibitors. AID 485364; also: % is scaled to controls: 0 for no effect and ±100 for the full control effect; nearly all actives have a fitted effect of over 60% in size
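First, TGR (20 nM dispensed) and NADPH were mixed with compound. Second, a 15 min room-temperature incubation followed. Third, further NADPH and then DTNB were added to start the reaction. Finally, TNB absorbance was monitored kinetically.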
AmpC no deterg: inhibitors of E. coli AmpC beta-lactamase without detergent | 330,000 tested, 0.52% active | P00811 | Potency, µM (titrated, usually from 57.1 µM), for the others: at the highest dose activity change, negative = inhibition, actives largely listed as inhibitors | AmpC nitrocefin hydrolysis, absorbance 480 nm, 0.0001% Triton;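 also: plate controls were no compound for no effect and no enzyme for full effect; nearly all actives have a fitted effect of over 20% in size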
Target sequence (P00811 whole entry, looked up): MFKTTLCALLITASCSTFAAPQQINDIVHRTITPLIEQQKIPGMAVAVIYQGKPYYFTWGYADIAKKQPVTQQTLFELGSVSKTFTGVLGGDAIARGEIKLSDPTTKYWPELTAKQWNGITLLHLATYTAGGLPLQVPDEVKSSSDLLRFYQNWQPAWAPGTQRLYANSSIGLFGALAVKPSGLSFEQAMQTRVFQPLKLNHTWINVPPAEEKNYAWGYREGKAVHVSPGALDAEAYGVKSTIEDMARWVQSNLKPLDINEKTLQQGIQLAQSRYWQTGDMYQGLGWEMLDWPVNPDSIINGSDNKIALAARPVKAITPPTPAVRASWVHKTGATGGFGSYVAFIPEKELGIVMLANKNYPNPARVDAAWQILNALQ
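AmpC (5.3 nM in the dispensed reagent) in 20 mM phosphate pH 7.0 with 0.01% (detergent screen) or 0.0001% Triton X-100 was preincubated with compounds for 15 min at room temperature. Nitrocefin was then added from an 800 uM solution, and hydrolysis was followed at 480 nm.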
SARS PLpro yeast: inhibitors of SARS-CoV papain-like protease in yeast; S. cerevisiae expressing SARS-CoV PLpro, growth rescue; Potency, µM (highest dose often 32.9 µM), inactives show at the top dose activity, positive = growth rescue, most hits filed as activators; 330,000 tested, 0.19% active; AID 485353; calls by dose curve; also: 0% is about no effect; nearly all actives have a fitted effect of over 55% in size
Pf growth 96h: P. falciparum growth inhibition at 96 hours | AID 504834 | P. falciparum luciferase reporter growth, 96 h | Potency, µM (highest dose often 28.7 µM), for the others: at the top dose activity change, negative = inhibition, usual class: inhibitors | 320,000 tested, 6.9% active; also: % is scaled to controls: 0 for no effect and ±100 for the full control effect
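Cell-based qHTS: luciferase-tagged P. falciparum in erythrocytes (2% hematocrit, 0.05% parasitemia final) incubated with compounds for 96 hours, 37 C, 5% CO2; luciferase detection reagent then added and luminescence measured.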
AmpC inh detg: blocks E. coli AmpC beta-lactamase in detergent assay | P00811 | AmpC hydrolysis of nitrocefin, absorbance 480 nm, 0.01% Triton | Potency, µM (highest dose often 114 µM), without a hit: at the top dose activity change, negative = inhibition, usual class: inhibitors | 370,000 tested, 0.041% active | AID 485294;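 also: 0% = no-compound wells and -100% = no-enzyme wells; nearly all actives have a fitted effect of over 25% in size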
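AmpC (5.3 nM in the dispensed reagent) in 20 mM phosphate pH 7.0 with 0.01% (detergent screen) or 0.0001% Triton X-100 was preincubated with compounds for 15 min at room temperature. Nitrocefin was then added from an 800 uM solution, and hydrolysis was followed at 480 nm.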
Active calls of the source: *; ? = inconclusive; nt = no result shown; [ ] = another dose, or the depositor's remark. Unless noted, calls follow the shape of the dose curve; as a rule, active = well fitted curve in the direction sought with a large enough effect; inconclusive = small, poorly fitted or top-dose-only effect, or another doubt; inactive = no such curve, though single readings can be large; an effect the other way counts as inactive or inconclusive. Potency is read from the fitted curve at half-maximal effect.

SMILES | Pf growth 48h | Sm TGR block | AmpC no deterg | SARS PLpro yeast | Pf growth 96h | AmpC inh detg
Cc1ccc(CCNc2nc3c(S(=O)(=O)c4ccccc4)nnn3c3ccsc23)cc1 | nt | 32µM* | nt | nt | nt | -3%
COc1cccc(NS(=O)(=O)c2ccc3[nH]cc(C(=O)NCCc4ccccc4)c(=O)c3c2)c1 | nt | 9% | nt | nt | nt | 1%
CCOc1ccc(NC(=O)CN(C)C(=O)C2CCCO2)cc1OCC (stereo not drawn) | -6% | -13% | -5% | -3% | 34% | -13%
CC(=O)c1cccc(Nc2nc(-c3sc(N)nc3C)cs2)c1 | ? | -31% | -31% | -4% | 17µM* | -6%
COc1ccc(C(=O)Nc2ccncc2)cc1[N+](=O)[O-] | 8.3µM* | 2% | -26% | 4% | 41% | 8%
CCOC(=O)C1CCN(c2nc3ccccc3nc2C(C#N)C(=O)OCCOC)CC1 (stereo not drawn) | ? | -22% | -5% | 5% | ? | ?
C/C(=N\NC(=O)c1nnn(-c2nonc2N)c1-c1ccc2c(c1)OCO2)c1ccc(F)cc1 | ? | -6% | -12% | -4% | 4.7µM* | -2%
O=C(COC(=O)c1cc(-c2ccc(F)cc2)nc2ccccc12)NCC1CCCO1 (stereo not drawn) | 4% | -7% | 125% | -3% | 11% | -3%
Cc1ccc(CNS(=O)(=O)c2cc(F)ccc2CN2C(=O)c3cccnc3C2=O)o1 | 26% | 25µM* | -3% | -1% | ? | 0%
COc1cc(-c2ccc3c(=O)c4ccccc4n(C)c3c2)cc(OC)c1OC | ? | -17% | 146% | -4% | 4.7µM* | -18%
CSc1nc(N2CCN(C)CC2)c2ccccc2n1 | -10% | ? | -18% | 0% | 15µM* | 8%
CCOC(=O)C1CCN(c2c(C(=O)c3ccc(C)cc3)cnc3ccc(F)cc23)CC1 | nt | 12% | nt | nt | nt | 20%
Fc1ccc(N2CCN(C(c3cccs3)c3nnnn3CCc3ccccc3)CC2)cc1 (stereo not drawn) | 13µM* | 1% | -1% | -27% | 18% | -1%
O=C(CNC(=O)c1[nH]cnc1C(=O)N[C@@H](Cc1ccccc1)C(=O)OCc1ccccc1)OCc1ccccc1 | 10% | -17% | -24% | 13% | 2% | ?
COCc1nnc(NC(=O)c2ccc(OC)cc2OC)s1 | 106% | nt | 12% | 0% | 50% | -6%
COc1ccc(Cl)cc1C(=O)C1CCCN(Cc2cnc(N3CCOCC3)s2)C1 (stereo not drawn) | ? | 0% | 168% | 0% | 10µM* | 9%
CCOP(=S)(OCC)SCCSCC | 19% | -11% | -21% | -1% | ? | 0%
CCOc1ccc(CNC(=O)c2cccn2-c2nnc(N3CCCCC3)s2)cc1OC | nt | -10% | nt | nt | nt | 1%
COc1ccc(S(=O)(=O)N2CCC(NC(=O)C(Cc3cccc(OC)c3OC)NC(C)=O)CC2)cc1 (stereo not drawn) | 9% | -24% | 0% | 2% | -19% | 1%
CC(=O)c1ccc(NC(=O)c2ccc(S(=O)(=O)N3CCCC3)cc2)cc1 | ? | -6% | -39% | -6% | ? | -4%
Cc1cc(C(=O)N2CCN(c3cccc(C)c3C)CC2)c2c(C)nn(-c3ccccc3)c2n1 | nt | 13% | nt | nt | nt | 6%
CC(C)(C)CN1CCNC[C@H]1Cc1cccc2ccccc12 | ? | 22µM* | 0% | -2% | 9.3µM* | ?
Cc1ccccc1CNC(=O)C(C)N(c1ccccc1)S(C)(=O)=O (stereo not drawn) | nt | 9% | nt | nt | nt | 1%
Cc1ccc(C(=O)CNc2cccc([N+](=O)[O-])c2)cc1 | 62% | 6% | -25% | 1% | 12% | 2%
CCCC(=O)NC(Oc1ccccc1Cl)C(Cl)(Cl)Cl (stereo not drawn) | 23% | 13µM* | -10% | -1% | 37% | -14%
SMILES | Pf growth 48h | Sm TGR block | AmpC no deterg | SARS PLpro yeast | Pf growth 96h | AmpC inh detg
Cc1ccc(C(=O)NCCn2cc(SCC(=O)Nc3nnc(C)s3)c3ccccc32)cc1 | nt | 4% | 12% | 6% | 4.1µM* | -13%
CCOc1ccc(NC(=O)C(CC)n2nc(C)c3c(C)n(-c4ccccc4)nc3c2=O)cc1 (stereo not drawn) | ? | 1% | 5% | -5% | 13µM* | -6%
OC(c1ccccc1)(c1ccccc1)C1CCNCC1 | -21%[12.8 µM] | ? | 68% | 2% | 13% | -8%
Cc1ccc2[nH]c(=O)c(C(c3nnnn3C(C)(C)C)N3CCN(C(=O)c4ccco4)CC3)cc2c1 (stereo not drawn) | 9.3µM* | ? | -1% | 4% | ? | -9%
CCCS(=O)(=O)Nc1ccc(N2CCCCC2)c(S(=O)(=O)Nc2ccccc2OC)c1 | 10µM* | 4% | -20% | -2% | 13µM* | -21%
Oc1c(CN2CCc3ccccc3C2)cc(Cl)c2cccnc12 | nt | -13% | -22% | -30% | 137% | ?
COc1ccccc1Nc1nc(N)nc(CSc2nccc(C)n2)n1 | 6% | -8% | -18% | 4% | 0.93µM* | ?
COc1cccc(NC(=O)Nc2cc(C(=O)NC(C)C)ccc2N2CC3CC(C2)c2cccc(=O)n2C3)c1 (stereo not drawn) | 12µM* | -1% | 106% | -4% | -9% | -4%
N#C/C(=C/c1ccc(-c2ccc(S(N)(=O)=O)cc2)o1)C(=O)Nc1ccccc1 | -22% | -5% | 16µM* | 9% | ? | -10%
O=C(Nc1cccc(NC(=O)c2ccc(-c3ccc(Br)cc3)o2)c1)c1ccco1 | 9.3µM* | -11% | ? | -4% | ? | -11%
COc1ccc(C(CC(=O)N2CCCC2)c2c(OC)cc(OC)c3ccc(=O)oc23)cc1 (stereo not drawn) | ? | -4% | 137% | 1% | ? | 1%
Cn1cncc1C#Cc1ccc2cc(CCO)oc(=O)c2c1 | -6% | 11µM* | -11% | -1% | ? | 4%
CCOc1ccc(C2CC(c3cccc(OC)c3)n3nc(N)nc3N2)cc1 (stereo not drawn) | 5% | 3% | 4.5µM* | -1% | -9% | ?
Fc1ccc(N2CCN(c3nc(CN4CCOCC4)nc4scc(-c5ccccc5)c34)CC2)cc1 | 12µM* | -11% | 145% | -7% | 7.4µM* | -6%
O=C(CNC1CCCCCC1)Nc1ccccc1N1CCCCC1 | ? | -18% | -4% | 2% | ? | -15%
COc1cccc(-c2nnn(CC(=O)N3CCC(C)CC3)n2)c1 | 31% | -1% | -11% | 8% | ? | ?

Assay outcomes deposited in PubChem by National Center for Advancing Translational Sciences (NCATS).
